# Values joined by “and” are separate entries in the source; they are usually repeats but may differ in a detail not shown here. Identical values can stand only once. Out of some 350,000 compounds screened, about 600 (0.17%) were called active. The sample as a whole holds a higher share of actives than the screen did. Values without a mark were called inactive.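 The calls were made as follows: active = every replicate shows inhibition of at least 40%; inconclusive = mean inhibition at least 40% but some replicate below; inactive = the rest.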
# Test: inhibitors of PGC1a acetylation signal, primary screen, cell-based, U2OS, AlphaScreen, inhibitor mode (AID 651687);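 also: 0% = neutral control wells and 100% = positive control wells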
# Details: AlphaScreen anti-acetyl-lysine, at 15.6 µM, hits give high values, with virally co-expressed GCN5 acetyltransferase
row,SMILES,inhibition
1,Cc1ccc(C(=O)N2CCN(S(=O)(=O)N3CCOCC3)CC2)cc1,-14.3%
2,Cc1ccc(S(=O)(=O)N2C[C@H](O)COC[C@@H]3O[C@@H](CC(=O)NCC4CCCCC4)CC[C@H]32)cc1,-0.708%
3,COc1ccccc1CN1[C@@H]2CNC[C@H]1C2c1ccc(-c2cccc(C#N)c2)cc1 (stereo not given in full),1.68% and -10%
4,C/C(Cc1ccccc1)=N\NC(=O)CNC(=O)c1ccccc1Cl,5.72%
5,Cc1ccc(S(=O)(=O)N[C@@H]2CC[C@@H](CCn3cc(C(C)C)nn3)O[C@H]2CO)cc1,-5.62%
6,O=C(C[C@H]1C[C@H]2c3cc(NC(=O)CC4CC4)ccc3O[C@H]2[C@H](CO)O1)NCc1cc(F)ccc1F,-0.32%
7,C[C@@H]1CCCCO[C@@H](CN(C)C(=O)Cc2ccccc2)[C@H](C)CN([C@@H](C)CO)C(=O)c2cc(NC(=O)Nc3ccc4c(c3)OCO4)ccc2O1,-5.63%
8,Cc1[nH]c(=O)c(C(=O)/C=C/c2ccccc2)c2c1CCCC2,53.2% (active)
9,COc1ccc(S(=O)(=O)Nc2ccc3c(c2)C(=O)N([C@H](C)CO)C[C@H](C)[C@@H](CN(C)C)OCCCC[C@H](C)O3)cc1,-0.646% and 1.73%
10,COc1ccccc1C#Cc1cnc2c(c1)C(=O)N([C@@H](C)CO)C[C@@H](C)[C@H](CN(C)C(=O)CN(C)C)O2,-1.48%
11,O=C(Nc1ccc2c(c1)[C@@H]1C[C@H](CC(=O)N3CCOCC3)O[C@@H](CO)[C@@H]1O2)C1CCOCC1,-6.68%
12,CCNC(=O)C[C@@H]1CC[C@@H]2[C@@H](COc3ccc(NC(=O)Nc4ccccc4F)cc3C(=O)N2C)O1,2.36%
13,COc1ccc(NC(=O)N2CC[C@@H]3[C@@H](CO)N(C)c4ccc(-c5cccc(F)c5)cc4[C@@H]32)cc1,10.2%
14,C[C@@H](NC(=O)C[C@H]1CC[C@H]2[C@@H](COC[C@@H](O)CN2C(=O)Nc2ccccc2)O1)c1ccccc1,6.72%
15,C/C=C/c1ccc([C@H]2[C@H]3CN(S(=O)(=O)c4ccccc4)CCCCN3[C@H]2CO)cc1,-5.04%
16,C[C@@H]1CN([C@@H](C)CO)C(=O)c2cc(/C=C/c3ccccc3)cnc2O[C@H]1CN(C)C(=O)Nc1ccc(C(F)(F)F)cc1,-1.88%
17,COc1ccccc1N1CCC(N2CCN(CC(C)(C)C)C(CCO)C2)CC1 (stereo not given),10.6%
18,CO[C@H]1CN(C)C(=O)c2cc(NC(=O)C3CC3)ccc2OC[C@H](C)N(C(=O)CN(C)C)C[C@H]1C,-4.9%
19,CO[C@H]1CN(C)C(=O)c2cc(NC(=O)c3nc4ccccc4s3)ccc2OC[C@H](C)N(Cc2cccnc2)C[C@@H]1C,7.17%
20,O=C(C[C@@H]1CC[C@@H](NS(=O)(=O)c2ccccc2)[C@H](CO)O1)NCc1ccc(Cl)c(Cl)c1,-0.169%
21,CN(C)Cc1cn(CC[C@H]2CC[C@@H](NS(=O)(=O)c3ccccc3)[C@H](CO)O2)nn1,-1.22%
22,Cc1ccc(S(=O)(=O)Nc2ccc3c(c2)C(=O)N([C@H](C)CO)C[C@@H](C)[C@H](CN(C)Cc2ccccc2)O3)cc1,-12.1%
23,O=C(NC1=CC(=O)c2ccccc2C1=O)c1ccccc1,80.8% (active)
24,CCOC(=O)c1ccc2[nH]c(C)c(CN3CCN(C)CC3)c(=O)c2c1,59.3% (active)
25,Cc1noc(C)c1NC(=O)N(C)C[C@@H]1Oc2ccc(NC(=O)Nc3ccc4c(c3)OCO4)cc2CC(=O)N([C@H](C)CO)C[C@H]1C,-8.32%
26,O=C(CSC(=S)N1CCOCC1)c1ccccc1,-7.05%
27,Cc1noc(C)c1S(=O)(=O)Nc1ccc2c(c1)CC(=O)N([C@H](C)CO)C[C@@H](C)[C@@H](CN(C)C)O2,4.76%
28,C[C@H](CO)N1C[C@H](C)[C@H](CN(C)C)Oc2ncc(/C=C/c3ccccc3)cc2C1=O,-8.6% and 4.49%

row,SMILES,inhibition
1,O=C(CC(F)(F)F)N1C[C@H]2[C@@H](c3ccccc31)[C@H](CO)N2C(=O)Cc1ccccc1,9.3%
2,C[C@@H]1CCCCO[C@H](CN(C)C(=O)Nc2ccccc2)[C@H](C)CN([C@H](C)CO)C(=O)c2cc(N(C)C)ccc2O1,0.535%
3,O=C(c1ccncc1)N1CC2(C1)[C@@H](c1ccccc1)[C@H](CO)N2C(=O)c1ccncc1,6.1%
4,Cc1noc(C)c1C(=O)N(C)C[C@H]1OCc2ccccc2-c2c(n(C)c3ccccc23)C(=O)N([C@@H](C)CO)C[C@H]1C,-20.6%
5,CC(C)NC(=O)Nc1ccc2c(c1)C(=O)N([C@H](C)CO)C[C@H](C)[C@@H](CN(C)Cc1ccc3c(c1)OCO3)OCCCC[C@H](C)O2,4.63%
6,CO[C@H]1CN(C)C(=O)c2ccc(NS(C)(=O)=O)cc2OC[C@@H](C)N(Cc2ccccc2)C[C@H]1C,4.39%
7,CCC(=O)N(C)C[C@H]1Oc2ncc(-c3ccc(C#N)cc3)cc2C(=O)N([C@@H](C)CO)C[C@H]1C,-11.3%
8,Cc1oc2c(c1C(=O)N1CCOCC1)C(=O)c1ccccc1C2=O,42.9% (active)
9,COc1ccc(C#Cc2ccc([C@H]3[C@@H](CO)N4CCCCN(S(=O)(=O)c5cn(C)cn5)C[C@H]34)cc2)cc1,-2.67%
10,COc1ccc(-c2ccc3c(c2)[C@@H]2[C@@H](CCN2C(=O)c2cccc(F)c2)[C@H](CO)N3)cc1,6.58%
11,COc1ccc2c3c(n(C)c2c1)[C@@H](CO)N(C(=O)CN1CCOCC1)CC31CCN(C(=O)C2CC2)CC1,5.01%
12,C[C@@H]1CN([C@@H](C)CO)C(=O)c2cc(NC(=O)CCCCCC(=O)Nc3ccccc3N)ccc2O[C@@H](C)CCCCO[C@@H]1CN(C)CC1CCCCC1,3.98%
13,Cc1noc(C)c1S(=O)(=O)Nc1ccc2c(c1)CC(=O)N([C@@H](C)CO)C[C@H](C)[C@H](CN(C)S(=O)(=O)c1ccc(Cl)cc1)O2,10.3%
14,C[C@@H]1CN([C@H](C)CO)S(=O)(=O)c2ccc(C#CC3CCCC3)cc2O[C@@H]1CN(C)Cc1cccnc1,-39.6%
15,CCOc1ccccc1CN1CCN(C2CCC2)CC1CCO (stereo not given),74.8% (active)
16,CCC(=O)N1CC(=O)N2[C@@H](CO)[C@H](c3ccc(C#CCC(C)C)cc3)[C@@H]2C1,-4.62%
17,COCC(=O)N1[C@H](CO)[C@@H](c2ccccc2)C12CN(Cc1cc(F)ccc1F)C2,3.15%
18,O=C(O)C[C@H]1C[C@@H]2c3cc(NC(=O)Nc4ccc(C(F)(F)F)cc4)ccc3O[C@@H]2[C@@H](CO)O1,-2.34%
19,Cn1c2c(c(=O)n(C)c1=O)C(c1cccc(F)c1)C(C#N)=C(N)O2 (stereo not given),80.9% (active)
20,O=C(C1CC1)N1CC(=O)N2[C@H](CO)[C@@H](c3ccc(-c4ccccc4F)cc3)[C@@H]2C1,6.24%
21,CNC[C@H]1Oc2cc(C#CC3CCCC3)ccc2S(=O)(=O)N([C@H](C)CO)C[C@@H]1C,-10.8%
22,O=C(C[C@@H]1CC[C@H](NC(=O)Nc2ccc3c(c2)OCO3)[C@H](CO)O1)NCc1ccccc1,2.06%
23,C[C@@H]1CN([C@@H](C)CO)S(=O)(=O)c2ccc(-c3cccc(F)c3)cc2O[C@@H]1CN(C)S(=O)(=O)c1ccccc1,5.85%
24,NC(=O)N/N=C\c1cccs1,76.7% (active)
25,O=C(C1CCCC1)N1CC(=O)N2[C@H](CO)[C@H](c3ccc(Br)cc3)[C@@H]2C1,-9%
26,CC(C)NC(=O)N(C)C[C@H]1OCCCC[C@H](C)Oc2ccc(NS(=O)(=O)c3cccs3)cc2C(=O)N([C@H](C)CO)C[C@@H]1C,-3.81%
27,CO[C@H]1CN(C)C(=O)c2ccc(NC(=O)c3nc4ccccc4s3)cc2OC[C@@H](C)N(Cc2cncnc2)C[C@H]1C,10.9%

# Source: PubChem BioAssay AID651687 (Broad Institute, 2012)
